Source: PubChem BioAssay (EPA / NIEHS)
The source made the active and inactive calls. How the source made its calls: active means hit-call score of the fitted dose curve at least 0.9, where 1 is the maximum; inactive means score below 0.9.

Experiments:
Settings in all cases: mRNA level, 48 h; actives raise or lower the signal
[1] = read-out: Tumor necrosis factor receptor superfamily member 6 (Homo sapiens) (UniProt P25445); assay: LTEA_HepaRG_FAS: Life Technologies and Expression Analysis (LTEA) Assay for Fas cell surface death receptor (FAS) using HepaRG (AID 2283447)
In short: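 Differentiated human HepaRG cells, pre-cultured 48 h, were exposed in duplicate for 48 h to 8-point half-log concentrations (top 100 uM, 0.5% DMSO) in serum-free induction medium; FAS mRNA measured by qRT-PCR, normalized to ACTB/GAPDH/POLR2A, bidirectional fit versus DMSO.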

[2] = read-out: Cyclin Dependent Kinase Inhibitor 1A (CDKN1A), CDKN1A (gene 1026); assay: LTEA_HepaRG_CDKN1A: Life Technologies and Expression Analysis (LTEA) Assay for Cyclin Dependent Kinase Inhibitor 1A (CDKN1A) using HepaRG (AID 2283450)
In short: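 Read-out is CDKN1A mRNA by TaqMan qRT-PCR, normalized to three housekeeping genes and fitted in both directions against the DMSO baseline. Human HepaRG cells were treated 48 h with test chemicals up to 100 uM in half-log steps, 0.5% DMSO.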

[3] = read-out: Cyclin D1 (CCND1), CCND1 (gene 595); assay: LTEA_HepaRG_CCND1: Life Technologies and Expression Analysis (LTEA) Assay for Cyclin D1 (CCND1) using HepaRG (AID 2283451);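 on AC50: TaqMan qRT-PCR transcript level normalised to ACTB GAPDH and POLR2A housekeeping genes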
In short: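 HepaRG plated 48 h, medium switched to serum-free induction medium, chemicals added in duplicate (top 100 uM, half-log steps, 0.5% DMSO) for 48 h, cells lysed, RNA measured by TaqMan qRT-PCR.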

[4] = read-out: catalase (CAT), CAT (gene 847); assay: LTEA_HepaRG_CAT: Life Technologies and Expression Analysis (LTEA) Assay for catalase (CAT) using HepaRG (AID 2283452)
In short: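 Differentiated HepaRG cells in serum-free induction medium were dosed 48 h in duplicate, eight half-log concentrations from 100 uM in 0.5% DMSO. Transcript measured by TaqMan qRT-PCR, normalised to ACTB/GAPDH/POLR2A, fitted bidirectionally against DMSO.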

[5] = read-out: flavin-containing dimethylaniline monooxygenases 3 (FMO3), FMO3 (gene 2328); assay: LTEA_HepaRG_FMO3: Life Technologies and Expression Analysis (LTEA) Assay for flavin-containing dimethylaniline monooxygenases 3 (FMO3) using HepaRG (AID 2283453);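 on AC50: FMO3 transcript by TaqMan qRT-PCR normalized to ACTB GAPDH and POLR2A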
In short: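 FMO3 transcript quantified by TaqMan qRT-PCR against three housekeeping genes after 48 h chemical exposure of HepaRG cells. Eight-point half-log series, top 100 uM, 0.5% DMSO vehicle; phenobarbital 1mM induction control; up- or down-regulation fitted.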

[6] = read-out: Cytochrome P450 (CYP1A1), CYP1A1 (gene 1543); assay: LTEA_HepaRG_CYP1A1: Life Technologies and Expression Analysis (LTEA) Assay for Cytochrome P450 (CYP1A1) using HepaRG (AID 2283454)
In short: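 HepaRG, 48 h post-plating switched to serum-free induction medium; 8-pt conc-response (top 100 uM, half-log, 0.5% DMSO), duplicates, 48 h. Lysis in RLT, TaqMan qRT-PCR for CYP1A1; gain or loss vs DMSO.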

[7] = read-out: CFLAR gene, CFLAR (gene 8837); assay: LTEA_HepaRG_CFLAR: Life Technologies and Expression Analysis (LTEA) Assay for CFLAR gene using HepaRG (AID 2283455)
In short: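 Gain- or loss-of-signal changes in CFLAR transcript were fitted bidirectionally relative to 0.5% DMSO. Cells (HepaRG, duplicate wells) were dosed for 48 h across eight half-log concentrations topping at 100 uM; quantitation by TaqMan qRT-PCR.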

[8] = read-out: Forkhead box O1 (FOXO1), FOXO1 (gene 2308); assay: LTEA_HepaRG_FOXO1: Life Technologies and Expression Analysis (LTEA) Assay for Forkhead box O1 (FOXO1) using HepaRG (AID 2283456)
In short: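 Using one lot of HepaRG hepatic cells kept in 0.5% DMSO, the team applied test chemicals in duplicate, half-log dilutions from 100 uM, for 48 h. Expression, normalised to ACTB/GAPDH/POLR2A, was compared with vehicle in either direction.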

[9] = read-out: growth arrest and DNA damage 45 (GADD45A), GADD45A (gene 1647); assay: LTEA_HepaRG_GADD45A: Life Technologies and Expression Analysis (LTEA) Assay for growth arrest and DNA damage 45 (GADD45A) using HepaRG (AID 2283458)
In short: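 GADD45A expression was measured by TaqMan qRT-PCR against three housekeeping genes (ACTB, GAPDH, POLR2A) after 48 h treatment of HepaRG cells. Eight-point half-log series up to 100 uM in 0.5% DMSO, run in duplicate.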

[10] = read-out: Forkhead box O3 (FOXO3), FOXO3 (gene 2309); assay: LTEA_HepaRG_FOXO3: Life Technologies and Expression Analysis (LTEA) Assay for Forkhead box O3 (FOXO3) using HepaRG (AID 2283459)
In short: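 Gene-expression endpoint: FOXO3 transcript level by qRT-PCR in HepaRG cultures treated 48 h with chemicals up to 100 uM (half-log, 0.5% DMSO vehicle).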

[11] = read-out: ABC Transporter (ABCB1), ABCB1 (gene 5243); assay: LTEA_HepaRG_ABCB1: Life Technologies and Expression Analysis (LTEA) Assay for ABC Transporter (ABCB1) using HepaRG (AID 2283460)
In short: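 Human liver HepaRG line treated 48 h with up to 100 uM compound (eight half-log points, 0.5% DMSO); ABCB1 mRNA change fitted bidirectionally against DMSO controls.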

[12] = read-out: growth arrest and DNA damage 45 (GADD45B), GADD45B (gene 4616); assay: LTEA_HepaRG_GADD45B: Life Technologies and Expression Analysis (LTEA) Assay for growth arrest and DNA damage 45 (GADD45B) using HepaRG (AID 2283461)
In short: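 HepaRG, ~100,000 cells/well, 48 h plating; serum-free induction medium; cpd 100 uM top, half-log x8, 0.5% DMSO, duplicate, 48 h; lysis in RLT, RNA isolation, qRT-PCR; norm ACTB/GAPDH/POLR2A; bidirectional fit vs DMSO.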

[13] = read-out: ABC Transporter (ABCC3), ABCC3 (gene 8714); assay: LTEA_HepaRG_ABCC3: Life Technologies and Expression Analysis (LTEA) Assay for ABC Transporter (ABCC3) using HepaRG (AID 2283462)
In short: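 Human HepaRG, 48 h dosing, 8-pt half-log series from 100 uM, 0.5% DMSO vehicle, duplicates. ABCC3 mRNA by TaqMan qRT-PCR, housekeeping-normalized; bidirectional curve fit vs DMSO.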

[14] = read-out: ABC Transporter (ABCB11), ABCB11 (gene 8647); assay: LTEA_HepaRG_ABCB11: Life Technologies and Expression Analysis (LTEA) Assay for ABC Transporter (ABCB11) using HepaRG (AID 2283463)
In short: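 Using HepaRG cultures held in 0.5% DMSO, chemicals were tested at half-log dilutions from 100 uM for 48 h. Induction or suppression of ABCB11 mRNA, normalized to ACTB, GAPDH and POLR2A, was fitted bidirectionally against vehicle.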

[15] = read-out: ABC Transporter (ABCC2), ABCC2 (gene 1244); assay: LTEA_HepaRG_ABCC2: Life Technologies and Expression Analysis (LTEA) Assay for ABC Transporter (ABCC2) using HepaRG (AID 2283464)
In short: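 HepaRG, 48 h post-plating; serum-free induction medium; cpd 8-pt, 100 uM top, half-log, 0.5% DMSO, duplicate, 48 h. Readout: ABCC2 mRNA by qRT-PCR, norm. ACTB/GAPDH/POLR2A. Bidirectional fit vs DMSO baseline.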

[16] = read-out: Broad substrate specificity ATP-binding cassette transporter ABCG2 (Homo sapiens) (UniProt Q9UNQ0); assay: LTEA_HepaRG_ABCG2: Life Technologies and Expression Analysis (LTEA) Assay for ABC Transporter (ABCG2) using HepaRG (AID 2283465)
In short: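 Gene expression of ABCG2 in HepaRG liver cells is quantified by qRT-PCR following 48 h exposure across an eight-point series topping at 100 uM. Values come from bidirectional fitting relative to DMSO vehicle.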

[17] = read-out: ATP-citrate lyase (ACLY), ACLY (gene 47); assay: LTEA_HepaRG_ACLY: Life Technologies and Expression Analysis (LTEA) Assay for ATP-citrate lyase (ACLY) using HepaRG (AID 2283466)
In short: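 ACLY expression changes in human HepaRG liver cells are quantified by qRT-PCR after 48 h exposure to test chemicals (maximum 100 uM, half-log steps). Values are fitted in both directions relative to 0.5% DMSO vehicle.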

[18] = read-out: Cyclin D2 (CCND2), CCND2 (gene 894); assay: LTEA_HepaRG_CCND2: Life Technologies and Expression Analysis (LTEA) Assay for Cyclin D2 (CCND2) using HepaRG (AID 2283449);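 further: CCND2 transcript measured by TaqMan qRT-PCR and normalised to three housekeeping genes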
In short: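 In this HepaRG study, an eight-point concentration series (max 100 uM, 0.5% DMSO) is applied for 48 h. CCND2 mRNA change is derived by qRT-PCR normalised to ACTB, GAPDH and POLR2A.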

Measured: AC50

Sequence of Broad substrate specificity ATP-binding cassette transporter ABCG2 (Homo sapiens) (Q9UNQ0 whole entry, looked up): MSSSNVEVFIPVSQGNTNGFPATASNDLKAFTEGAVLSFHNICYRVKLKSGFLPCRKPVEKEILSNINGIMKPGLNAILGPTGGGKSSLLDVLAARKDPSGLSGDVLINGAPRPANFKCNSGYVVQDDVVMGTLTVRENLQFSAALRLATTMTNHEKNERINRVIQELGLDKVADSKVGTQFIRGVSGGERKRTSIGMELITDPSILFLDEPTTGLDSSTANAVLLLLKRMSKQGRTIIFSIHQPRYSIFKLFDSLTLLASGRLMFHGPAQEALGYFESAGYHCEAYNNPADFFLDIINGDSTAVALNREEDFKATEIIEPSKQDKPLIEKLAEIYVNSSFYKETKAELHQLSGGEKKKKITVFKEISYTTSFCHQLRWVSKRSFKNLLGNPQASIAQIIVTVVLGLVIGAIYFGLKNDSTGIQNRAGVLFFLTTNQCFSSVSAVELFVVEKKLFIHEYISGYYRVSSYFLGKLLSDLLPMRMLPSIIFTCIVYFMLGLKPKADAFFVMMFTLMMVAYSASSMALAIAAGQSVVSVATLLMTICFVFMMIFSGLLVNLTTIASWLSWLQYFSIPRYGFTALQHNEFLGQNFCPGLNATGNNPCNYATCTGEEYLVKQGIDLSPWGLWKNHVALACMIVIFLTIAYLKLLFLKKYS

C[C@]12CCC(=O)C=C1CC[C@@H]1[C@@H]2CC[C@]2(C)C(=O)CC[C@@H]12
active: [9] 50 µM | [11] 17.1 µM | [14] 2.67 µM | [15] 50 µM | [16] 19.7 µM | [17] 88.9 µM
not listed: [18]
inactive: all other assays above

CC(C)C(=O)OCC(C)(C)C(OC(=O)C(C)C)C(C)C (stereo not drawn)
not listed: [14] | [18]
inactive: all other assays above

CCCN(CCC)N=O
active: [6] 50 µM
inactive: all other assays above

Nc1ccc(-c2ccc(N)cc2)cc1
active: [6] 50 µM | [11] 0.0737 µM | [14] 3.77 µM
inactive: all other assays above

ClC1=C(Cl)[C@]2(Cl)[C@@H]3[C@@H](Cl)[C@H]4O[C@H]4[C@@H]3C1(Cl)C2(Cl)Cl
active: [6] 50 µM | [11] 6.62 µM | [16] 15.8 µM | [17] 75 µM
not listed: [18]
inactive: all other assays above

Clc1ccc(C(c2ccccc2Cl)C(Cl)(Cl)Cl)cc1 (stereo not drawn)
active: [4] 19.3 µM | [5] 74.6 µM | [6] 20 µM | [11] 16.9 µM | [15] 13.2 µM | [16] 4.48 µM
not listed: [14] | [18]
inactive: all other assays above

c1ccc(-c2ccccc2)cc1
not listed: [1]
inactive: all other assays above

CCC(C)c1cc([N+](=O)[O-])cc([N+](=O)[O-])c1O (stereo not drawn)
active: [1] 2.25 µM | [2] 7.37 µM | [3] 11.1 µM | [4] 1.38 µM | [5] 2.51 µM | [6] 85.7 µM | [7] 1.5 µM | [8] 3.37 µM | [9] 1.07 µM | [10] 1.77 µM | [11] 1.39 µM | [12] 10.7 µM | [14] 1.29 µM | [15] 1.46 µM
inactive: [13] | [16] | [17]

ClC1=C(Cl)[C@]2(Cl)[C@@H]3[C@H]4C[C@H]([C@@H]5O[C@H]45)[C@@H]3[C@@]1(Cl)C2(Cl)Cl
active: [4] 13.3 µM | [5] 50 µM | [15] 2.13 µM | [16] 6.76 µM
not listed: [14] | [18]
inactive: all other assays above

CCOC(=O)C(O)(c1ccc(Cl)cc1)c1ccc(Cl)cc1
active: [6] 47.1 µM | [11] 73 µM
not listed: [14]
inactive: all other assays above

CC(C)(c1ccccc1)c1ccc(O)cc1
active: [14] 76.1 µM
not listed: [7] | [18]
inactive: all other assays above

CO/C=C(/C(=O)OC)c1ccccc1COc1cccc(C(F)(F)F)n1
active: [1] 9.8 µM | [2] 9.85 µM | [3] 50 µM | [4] 6.81 µM | [5] 20.9 µM | [6] 8.52 µM | [7] 18.8 µM | [8] 7.38 µM | [9] 9.39 µM | [12] 24.7 µM | [13] 1.91 µM | [15] 28 µM | [16] 3.03 µM
inactive: [10] | [11] | [17]

O=C(O)C(F)(F)C(F)(F)C(F)(F)C(F)(F)C(F)(F)F
active: [5] 2.34 µM | [6] 50 µM | [16] 9.92 µM
not listed: [14]
inactive: all other assays above

ClC1=C(Cl)[C@]2(Cl)[C@@H]3[C@@H]4C[C@@H]([C@H]5O[C@@H]45)[C@@H]3[C@@]1(Cl)C2(Cl)Cl
active: [6] 28.3 µM | [10] 0.0321 µM | [11] 0.0325 µM | [15] 4.03 µM | [16] 20.8 µM | [17] 0.033 µM
not listed: [14]
inactive: all other assays above

CC(C)(O)C(=O)Nc1ccc([N+](=O)[O-])c(C(F)(F)F)c1
active: [1] 0.0219 µM | [18] 0.0398 µM | [6] 0.0423 µM | [8] 0.0468 µM
not listed: [13] | [14]
inactive: all other assays above

CCCCCCOC(=O)c1ccccc1C(=O)OCCCCCC
active: [6] 50 µM
not listed: [18]
inactive: all other assays above
